Consider 27 molecules from PubChem BioAssay AID686978 (National Center for Advancing Translational Sciences (NCATS), 2013).

Each structure is given as a SMILES string. Hit rate of the full screen: of about 420,000 compounds, about 64,000 (15%) were called active. Roughly 27% stayed inconclusive and do not appear here. Calls come from the whole dose curve; as a rule, active = well fitted inhibition curve with a large enough effect; inconclusive = small, poorly fitted or top-dose-only effect; inactive = flat fitted curve, though single readings scatter. These entries were drawn from the full list. Where a call stands in place of a potency, no number is given.
Potency is the fitted concentration of half-maximal effect.

The experiment can be described thus: qHTS for Inhibitors of human tyrosyl-DNA phosphodiesterase 1 (TDP1): qHTS in cells in absence of CPT. Note: nearly all actives have a fitted effect of over 55% in size. Particulars: DT40 Tdp1-/- hTDP1 cells, no CPT, ATP luminescence, 48 h; activity change, negative = growth inhibition: at 46.2 µM (top of the series). The gist of the method: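 A cellular qHTS used chicken DT40 cells lacking endogenous Tdp1 but carrying stably transfected human TDP1. Compounds were applied without camptothecin, and cell growth kinetics were judged by ATP-dependent luminescence after ≥48 hr.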
A general note: In qHTS, concentration-response curves come from the screen itself.
Take `C=C1C(=O)OC2C1CCC(C)=CCCC1(C)OC21` (configuration not stated): the Potency is 3.26 µM (active).
Turning to `COc1ccccc1-n1c(SCC(=O)O)nc2sc3c(c2c1=O)CCC3`, the Potency result is “inactive”.
In the case of `O=C(COC(=O)c1cc([N+](=O)[O-])ccc1NCc1ccccc1)NC1CCCCC1`, the Potency entry was “inactive”.
For the molecule `COc1cc(S(=O)(=O)Nc2ncn[nH]2)ccc1Cl`, the Potency entry was “inactive”.
As for `O=C(Nc1ccccc1)Nc1nc2ccccc2s1`, the Potency result is “inactive”.
Consider `CCOc1cc2[nH]c(=S)n(Cc3ccc(C(=O)N4CCN(C)CC4)cc3)c(=O)c2cc1OCC`, for which the Potency is 16.4 µM (active).
Regarding `Cc1nc2ccccc2c(-c2ccccc2)c1C(=O)c1ccccc1`, the Potency result is “inactive”.
For `COc1ccc(CCNC(=O)CCC(=O)NC2CCCCC2)cc1OC`, the Potency result was “inactive”.
Turning to `Cc1oc(-c2ccccc2F)nc1CS(=O)(=O)CC(=O)NCCCN(C)C1CCCCC1`, the Potency result is “inactive”.
With `Cn1c(Cc2csc(N)n2)nnc1SC/C=C/c1ccccc1` the entry was “inactive”; with `CCOC(=O)C1=C(C)NC(C)=C(C(=O)OCC)C1c1ccccn1`, “inactive”.
For `O=C1/C(=C/c2cccs2)CCc2ccccc21` the value was “inactive”; for `Cc1c(Cc2ccccc2)c(=O)oc2cc(OCC(N)=O)ccc12`, “inactive”; for `CCC(C)c1ccc(O)c(/C=N/O)c1` (configuration not stated), “inactive”.
With `Cc1ccc(CSCCNC(=O)CN(c2ccc(F)cc2)S(C)(=O)=O)cc1`, the Potency result was “inactive”.
`C/C(=C\c1ccco1)CN1CCC(N2CCC(C(=O)N3CCOCC3)CC2)CC1`: the Potency entry was “inactive”.
Consider `CCC(C)NC(=O)C1CCC(=O)N1Cc1ccc(C)cc1` (configuration not stated), for which the Potency result is “inactive”.
On to `COc1ccc(CNC(=O)c2ccc(Br)s2)cc1OC`, for which the Potency entry is “inactive”.
Take `COc1ccc(-c2n[nH]c(C)c2-c2ccccc2OC)c(O)c1`: the Potency was 20.6 µM (active).
Regarding `Cc1nc2c(C(=O)NCc3ccc4c(c3)OCO4)c[nH]n2c(=O)c1Cc1ccccc1F`, the Potency entry is “inactive”.
As for `O=C(CSc1ccc(-c2ccccc2)nn1)NCC1CCCO1` (configuration not stated), the Potency entry is “inactive”.
As for `C(=N/N1CCN(c2ccccc2)CC1)/c1cccs1`, the Potency result was “inactive”.
With `O=C(Cn1c2[n+](c3ccc(C(F)(F)F)cc31)CCCCC2)Nc1c(F)cccc1F` the entry was “inactive”.
For the molecule `Cc1ccc(C(=O)COc2cccc(NC(=O)c3ccco3)c2)cc1`, the Potency is 20.6 µM (active).
As to `CN/C(=C\[N+](=O)[O-])NCCSCc1csc(CN(C)C)n1`, the Potency entry was “inactive”.
For the molecule `COc1ccc(OC)c2[nH]c(=O)c(CCNC(=O)C(=O)c3c[nH]c4ccccc34)cc12`, the Potency is 7.31 µM (active).
Turning to `COc1ccc(CCNC(=O)C2CCN(c3nn4c(=O)cc(C)nc4s3)CC2)cc1OC`, the Potency result is “inactive”.
